Test results reported in PubChem BioAssay.
Several values for one entry are separate records, joined by “and”; a condition that tells them apart may be missing. Equal entries are not always repeated. Activity calls are given as the source filed them.

Assays:
[1] = target: Albumin (Bos taurus) (UniProt P02769); experiment: compounds binding labelled BSA control protein – biochemical, small-molecule microarray, Alexa647 label, 635/667 nm fluorescence, artefact control for SMM control protein annotation, profiling panel (AID 1118); conditions: BSA-A647 binding, fluorescence 635 nm, higher = more signal;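 further: score merges 667 nm emission intensity and signal-to-noise per printed compound spot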
Albumin (Bos taurus), sequence (P02769 whole entry, looked up): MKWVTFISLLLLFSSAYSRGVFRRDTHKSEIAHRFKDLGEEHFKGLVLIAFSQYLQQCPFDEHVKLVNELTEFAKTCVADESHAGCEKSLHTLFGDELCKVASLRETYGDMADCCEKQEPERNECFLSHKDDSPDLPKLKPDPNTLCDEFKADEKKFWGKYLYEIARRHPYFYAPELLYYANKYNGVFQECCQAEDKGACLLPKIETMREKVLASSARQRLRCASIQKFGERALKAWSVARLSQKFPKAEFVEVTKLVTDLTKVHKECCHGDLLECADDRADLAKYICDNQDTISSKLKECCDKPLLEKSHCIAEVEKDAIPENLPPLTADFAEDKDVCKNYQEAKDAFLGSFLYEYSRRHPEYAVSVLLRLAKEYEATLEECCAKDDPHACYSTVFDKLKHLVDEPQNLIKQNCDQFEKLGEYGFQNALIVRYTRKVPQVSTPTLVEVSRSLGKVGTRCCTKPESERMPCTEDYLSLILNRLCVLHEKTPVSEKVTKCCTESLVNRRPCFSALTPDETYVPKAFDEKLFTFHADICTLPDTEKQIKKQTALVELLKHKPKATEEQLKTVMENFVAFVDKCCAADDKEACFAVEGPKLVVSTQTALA

[2] = probe aXIP binding to arrayed compounds – biochemical, NeuroSMM set, 635/667 nm fluorescence, primary screen (AID 1119); conditions: small-molecule microarray, higher = more signal, called active from +8 up or from −8 down;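 further: probe is the protein aXip251-270 applied at 1 µg/mL to compound-printed slides; binding of probe to printed compounds measured as 667 nm fluorescence plus signal to noise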
[3] = probe aNOTCH3 binding on compound microarray – biochemical, small-molecule microarray, 635/667 nm fluorescence, primary screen (AID 1120); conditions: higher = more signal;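 further: probe is a biotin-tagged antibody raised against NOTCH3 rather than NOTCH3 protein; score merges spot fluorescence near 667 nm with spot signal to noise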
[4] = probe aNOTCH2 binding on compound microarray – biochemical, small-molecule microarray, 635/667 nm fluorescence, primary screen (AID 1121); conditions: higher = more signal;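 further: score merges feature fluorescence read at 667 nm with its signal to noise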
[5] = target: Carbonic anhydrase 2 (Homo sapiens) (UniProt P00918); experiment: compounds binding carbonic anhydrase 2 – biochemical, small-molecule microarray, Alexa647-labelled CAII, profiling panel (AID 1122); conditions: CAII-A647 binding fluorescence, higher = more signal
[6] = COS7 lysate on small-molecule microarray, probe aHis, 635 nm (AID 1123); conditions: COS7 cell lysate, fluorescence, higher = more signal;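 further: z-score combines 667nm fluorescence intensity with signal-to-noise per printed compound spot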
[7] = probe aLAP1 signal on lysate-treated microarray – cell lysate, small-molecule microarray, COS7 lysate, primary screen (AID 1124); conditions: probe aLAP1, fluorescence, higher = more signal;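 further: lysate comes from COS7 cells expressing LAP1 and is applied at 0.3 µg/mL; score merges spot fluorescence near 667 nm with signal-to-noise over triplicate slides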
[8] = tested on: Sam68 (KHDRBS1); experiment: compounds binding KHDRBS1 protein – biochemical, small-molecule microarray, 635 nm fluorescence, primary screen (AID 1125); conditions: higher = more signal;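 further: score merges 667 nm channel intensity with signal to noise over triplicate slides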
[9] = tested on: Chordin-like protein 2 (CHRDL2); experiment: compounds binding chordin-like 2 – biochemical, small-molecule microarray, 635 nm fluorescence, primary screen (AID 1126); conditions: fluorescence 635 nm, higher = more signal;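 further: printed compound slides probed with Chrdl2 protein at 4 µg/mL for 1 h at 4 C; score merges 667 nm emission intensity with signal to noise over three replicate slides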
[10] = target: Concanavalin-A (Canavalia ensiformis) (UniProt P02866); experiment: compounds binding concanavalin A lectin – biochemical, small-molecule microarray, Alexa647 label, 635 nm, artefact control for SMM control protein annotation, primary screen (AID 1127); conditions: ConA-A647 binding fluorescence, higher = more signal;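 further: z combines 667 nm emission intensity with signal-to-noise across three replicate slides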
Concanavalin-A (Canavalia ensiformis), sequence (P02866 whole entry, looked up): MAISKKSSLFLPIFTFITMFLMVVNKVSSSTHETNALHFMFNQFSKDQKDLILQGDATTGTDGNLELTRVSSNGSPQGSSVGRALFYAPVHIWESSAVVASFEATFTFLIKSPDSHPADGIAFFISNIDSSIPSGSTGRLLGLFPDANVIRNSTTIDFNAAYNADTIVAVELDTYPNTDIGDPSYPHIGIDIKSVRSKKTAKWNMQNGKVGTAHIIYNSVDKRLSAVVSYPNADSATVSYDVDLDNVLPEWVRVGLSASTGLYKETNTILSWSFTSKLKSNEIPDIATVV

[11] = compounds binding Alexa647 anti-His antibody – biochemical, small-molecule microarray, 635 nm fluorescence, artefact control for SMM control protein annotation, primary screen (AID 1128); conditions: higher = more signal;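 further: score merges feature fluorescence with signal-to-noise for each printed compound spot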
[12] = tested on: Human papillomavirus type 1a E7 protein (residues 1-88); experiment: HPV1a E7 small-molecule binders, primary screen, biochemical, small-molecule microarray, residues 1-88, 635 nm (AID 1129); conditions: small-molecule microarray binding, fluorescence 635 nm; higher = more signal
[13] = target: Focal adhesion kinase 1 (Homo sapiens) (UniProt Q05397); experiment: PTK2 protein binding on printed compound slides – biochemical, small-molecule microarray, 635/667 nm fluorescence, BSA, DTT, primary screen (AID 1130); conditions: 635 nm fluorescence, higher = more signal;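 further: composite of spot emission at 667 nm and signal to noise over triplicate slides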
Focal adhesion kinase 1 (Homo sapiens), sequence (Q05397 whole entry, looked up): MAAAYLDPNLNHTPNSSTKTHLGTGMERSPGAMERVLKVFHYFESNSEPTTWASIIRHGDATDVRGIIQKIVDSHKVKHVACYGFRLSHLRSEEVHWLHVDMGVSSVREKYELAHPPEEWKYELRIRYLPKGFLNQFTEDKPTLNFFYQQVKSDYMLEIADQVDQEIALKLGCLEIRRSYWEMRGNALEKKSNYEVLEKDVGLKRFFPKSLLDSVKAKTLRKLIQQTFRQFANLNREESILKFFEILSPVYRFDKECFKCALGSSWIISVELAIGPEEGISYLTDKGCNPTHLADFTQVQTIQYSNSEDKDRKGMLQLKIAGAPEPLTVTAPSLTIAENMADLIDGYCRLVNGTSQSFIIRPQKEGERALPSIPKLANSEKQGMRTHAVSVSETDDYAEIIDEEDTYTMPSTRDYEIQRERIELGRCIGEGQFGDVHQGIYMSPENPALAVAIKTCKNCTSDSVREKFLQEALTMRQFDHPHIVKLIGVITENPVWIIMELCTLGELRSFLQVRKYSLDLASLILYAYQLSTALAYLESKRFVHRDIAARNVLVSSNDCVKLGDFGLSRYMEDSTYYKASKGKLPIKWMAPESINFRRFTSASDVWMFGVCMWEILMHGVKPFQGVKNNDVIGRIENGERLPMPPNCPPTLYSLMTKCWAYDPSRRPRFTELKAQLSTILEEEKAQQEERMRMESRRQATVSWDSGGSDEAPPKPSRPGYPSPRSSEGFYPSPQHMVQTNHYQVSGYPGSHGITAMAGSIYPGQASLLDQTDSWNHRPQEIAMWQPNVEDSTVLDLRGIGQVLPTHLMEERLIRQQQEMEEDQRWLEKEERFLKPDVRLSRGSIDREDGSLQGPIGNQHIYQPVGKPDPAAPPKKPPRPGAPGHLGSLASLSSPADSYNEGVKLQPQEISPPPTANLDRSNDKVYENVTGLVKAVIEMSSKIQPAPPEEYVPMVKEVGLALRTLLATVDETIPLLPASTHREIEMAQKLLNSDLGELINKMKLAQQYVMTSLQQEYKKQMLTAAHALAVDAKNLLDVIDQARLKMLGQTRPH

[14] = tested on: Fibrinogen (Alexa647-labelled); experiment: Alexa647-fibrinogen binding to printed small molecules – biochemical, small-molecule microarray, 635/667 nm fluorescence, artefact control for SMM control-protein annotation, profiling panel (AID 1131); conditions: fibrinogen-A647 binding fluorescence, higher = more signal;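 further: z-score merges 667 nm fluorescence with per-spot signal-to-noise over triplicate slides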
[15] = target: Follistatin (Homo sapiens) (UniProt P19883); experiment: FST protein binding to printed compounds – biochemical, small-molecule microarray, 635/667 nm fluorescence, primary screen (AID 1132); conditions: 635 nm fluorescence, higher = more signal
Follistatin (Homo sapiens), sequence (P19883 whole entry, looked up): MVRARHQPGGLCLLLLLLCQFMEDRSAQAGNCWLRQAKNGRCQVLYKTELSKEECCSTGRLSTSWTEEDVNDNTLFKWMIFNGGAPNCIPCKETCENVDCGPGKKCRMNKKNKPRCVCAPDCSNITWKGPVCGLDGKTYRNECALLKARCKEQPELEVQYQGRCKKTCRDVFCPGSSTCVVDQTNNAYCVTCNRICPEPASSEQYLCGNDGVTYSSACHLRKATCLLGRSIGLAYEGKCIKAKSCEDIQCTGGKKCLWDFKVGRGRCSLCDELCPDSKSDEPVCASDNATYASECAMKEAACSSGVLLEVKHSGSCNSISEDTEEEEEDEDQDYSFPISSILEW

[16] = target: Fibroblast growth factor 2 (Homo sapiens) (UniProt P09038); experiment: basic fibroblast growth factor binding to printed compounds – biochemical, small-molecule microarray, 635/667 nm fluorescence, primary screen (AID 1133); conditions: FGF2, fluorescence 635/667, higher = more signal
Fibroblast growth factor 2 (Homo sapiens), sequence (P09038 whole entry, looked up): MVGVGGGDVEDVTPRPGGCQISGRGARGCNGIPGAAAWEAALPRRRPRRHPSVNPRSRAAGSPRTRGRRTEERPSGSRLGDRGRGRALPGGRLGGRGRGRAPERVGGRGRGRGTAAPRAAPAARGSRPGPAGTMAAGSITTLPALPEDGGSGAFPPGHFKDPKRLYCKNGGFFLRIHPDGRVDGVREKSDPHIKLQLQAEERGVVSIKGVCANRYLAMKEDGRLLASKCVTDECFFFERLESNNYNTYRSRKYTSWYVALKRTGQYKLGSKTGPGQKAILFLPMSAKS

[17] = JC-1 mitochondrial potential readout, lung cancer cells – cell-based, A549, JC-1 fluorescence, basal, 24 h, 100 nL, profiling panel (AID 1138); conditions: higher = more signal;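 further: A549 lung adenocarcinoma cells under basal conditions with no added stimulus; test concentration not given here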
[18] = tested on: Lefty1; experiment: Lefty1 protein binding to printed compounds – biochemical, small-molecule microarray, 635/667 nm fluorescence, primary screen (AID 1139); conditions: fluorescence 635/667, higher = more signal
[19] = tested on: wheat germ agglutinin (Triticum aestivum), Alexa647-labelled; experiment: Alexa647-WGA lectin binding to printed small molecules – biochemical, small-molecule microarray, 635/667 nm fluorescence, artefact control for SMM control-protein annotation, profiling panel (AID 1140); conditions: WGA-A647 binding, 635 nm fluorescence, higher = more signal;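 further: score merges 667 nm feature emission with signal to noise over triplicate slides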
[20] = target: Luciferin 4-monooxygenase (Photinus pyralis) (UniProt P08659); experiment: inhibition of purified Photinus pyralis luciferase – biochemical, luminescence, purified enzyme, 2006 set, primary screen (AID 1141); conditions: purified firefly luciferase, SteadyGlo luminescence, 30 min; higher = more signal, called active from +8 up or from −8 down;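 further: cell-free assay with purified firefly luciferase at 100 ng per well in PBS; test concentration not given here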
Luciferin 4-monooxygenase (Photinus pyralis), sequence (P08659 whole entry, looked up): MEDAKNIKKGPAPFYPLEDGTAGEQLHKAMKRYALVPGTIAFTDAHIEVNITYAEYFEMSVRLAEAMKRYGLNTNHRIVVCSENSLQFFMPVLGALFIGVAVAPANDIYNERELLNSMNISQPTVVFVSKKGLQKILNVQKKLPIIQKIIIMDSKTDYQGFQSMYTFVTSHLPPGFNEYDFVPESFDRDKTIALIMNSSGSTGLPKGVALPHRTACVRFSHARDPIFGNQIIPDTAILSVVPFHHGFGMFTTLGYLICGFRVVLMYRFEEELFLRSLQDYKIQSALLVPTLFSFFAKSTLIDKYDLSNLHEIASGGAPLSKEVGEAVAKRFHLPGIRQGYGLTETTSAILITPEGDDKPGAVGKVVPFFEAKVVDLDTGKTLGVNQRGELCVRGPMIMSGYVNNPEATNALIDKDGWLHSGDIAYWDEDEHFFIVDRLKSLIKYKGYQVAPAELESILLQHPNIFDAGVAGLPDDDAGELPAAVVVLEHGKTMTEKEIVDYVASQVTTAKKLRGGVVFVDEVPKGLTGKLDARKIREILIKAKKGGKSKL

Row | SMILES | composite z-score [1] | composite Z-score [2] | composite z-score [3] | composite z-score [4] | composite z-score [5] | composite z-score [6] | composite z-score [7] | composite z-score [8] | composite z-score [9] | composite z-score [10] | composite z-score [11] | composite z-score [12] | composite z-score [13] | composite z-score [14] | composite z-score [15] | composite z-score [16] | z-score [17] | composite z-score [18] | composite z-score [19] | z-score [20]
1 | C[N+](C)(C)CCCCNC(=O)[C@H]1C[C@H]2C(=O)N[C@@H](CCCC[N+](C)(C)C)C(=O)N2[C@H]1c1ccc(O)cc1 | -0.839 and -1.32 | 0.472 (inactive) and 2.29 (inactive) | -0.0947 and 0.0311 | -0.14 and -0.108 | 0.257 and 0.0659 | 0.385 and 0.233 | -0.126 and -0.102 | 1.32 and 0.681 | 1.5 and 1.48 | 1.16 and -0.33 | 2.99 and 3.33 | 0.395 and -1.59 | 0.267 and -0.478 | 0.56 and -1.1 | 1.57 and 1.45 | 2.01 and 1.99 | -0.0637 and -0.967 | 1.62 and 1.64 | -0.608 and -1.01 | 0.325 (inactive) and 0.332 (inactive)
2 | C=CCN(Cc1ccccc1)C(=O)C1N(c2ccc(CCO)cc2)C(=O)C2C(C(=O)O)C3C=CC21O3 (stereo not given) | -1.88 and -0.419 | -0.364 (inactive) and -0.371 (inactive) | -0.393 and -0.575 | -0.201 and 0.0434 | 0.942 and 0.937 | -0.361 and -0.701 | -0.418 and -0.931 | -1.15 and -1.08 | -1.61 and -3.84 | -1.82 and -1.97 | -1.33 and -0.796 | -1.49 and -1.7 | 0.0389 and -0.704 | -0.944 and -1.58 | -2 and -2.08 | -2.32 and -2.92 | -0.571 and -0.775 | -2.53 and -1.55 | -0.0866 and 1.16 | -0.927 (inactive) and -0.283 (inactive)
3 | CCOC(=O)CCN1C(=O)[C@H]2[C@H]3[C@H](O)[C@H](O)CC(=NNC(=O)OCC)[C@@H]3CC[C@H]2C1=O | 0.357 | -0.436 (inactive) | 0.229 | -0.0131 | -0.249 | 0.043 | 0.127 | 0.739 | -0.0855 | 0.0804 | -0.23 | 0.364 | 0.366 | 0.384 | -0.124 | 0.447 | 0.167 | -0.0407 | -0.368 | 0.406 (inactive)
4 | CN1C(=O)C2CC=C([C@H]3Oc4ccccc4S(=O)(=O)N4CCC[C@@H]34)CC2C1=O (stereo not given in full) | -0.75 and -0.505 | 0.183 (inactive) and -0.213 (inactive) | -0.182 and -0.173 | -0.14 and -0.084 | -0.296 and -0.322 | -0.616 and -0.564 | 0.892 and -0.263 | -1.08 and -1.56 | -0.144 and 0.153 | -0.476 and -1.05 | 0.009 and -0.183 | -0.984 and -0.409 | 0.285 and 0.14 | 0.0887 and -1.25 | -0.375 and -0.417 | -0.19 and -0.132 | -0.719 and -0.239 | -0.499 and 0.192 | -0.213 and -1.39 | 0.156 (inactive) and 0.737 (inactive)
5 | O=c1n(-c2ccccc2)c(=O)n2n1CC[C@@H]1C(=NOC[C@@H](O)COCc3ccco3)[C@H]3O[C@H]3[C@@H](O)[C@@H]12 | -0.73 and 0.143 | -0.014 (inactive) and 0.545 (inactive) | -0.173 and -0.268 | -0.122 and -0.174 | -0.14 and 0.0148 | -0.251 and -0.862 | -0.0025 and -0.111 | 0.623 and -0.34 | 1.31 and 0.628 | -0.331 and 0.101 | 0.196 and 1.9 | 0.0776 and -0.425 | 0.828 and -0.367 | -0.309 and -0.105 | 1.15 and 0.461 | 1.02 and 0.96 | -0.642 and -0.729 | 1.43 and 0.459 | -0.392 and 0.0106 | 0.0662 (inactive) and -0.214 (inactive)
